# Test results taken from PubChem BioAssay AID602292 (National Center for Advancing Translational Sciences (NCATS), 2012).
# The campaign covered roughly 1,300 compounds. About 380 (29%) were called active. About 37% were inconclusive and are not listed. The list shows a part of the results. Values without a mark were called inactive. Calls follow the shape of the dose curve; as a rule, active = well fitted inhibition curve with a large enough effect; inconclusive = small, poorly fitted or top-dose-only effect; inactive = flat fitted curve, though single readings scatter.
# Biological target: Thyrotropin receptor (Homo sapiens) (UniProt P16473)
# Assay: qHTS for antagonists of the Thyroid Stimulation Hormone Receptor: Hit Validation in Primary Screen; also: nearly all actives have a fitted effect of over 80% in size;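 as to activity change, negative = inhibition: cAMP by competitive HTRF where cellular cAMP lowers the 665 nm FRET signal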
# Conditions: TSHR-expressing cells, cAMP antagonist mode; series mostly up to 58 µM; activity change, negative = inhibition: at the top concentration
# Procedure, shortened: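 TSHR-expressing cells were pretreated with compound, then stimulated with TSH at EC80 (4nM final) for 2 hours at 37 deg C. Cellular cAMP measured by competitive HTRF (anti-cAMP cryptate, cAMP-d2) after 30 min at room temperature.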
# % is scaled to controls: 0 for no effect and ±100 for the full control effect; potency is read from the fitted curve at half-maximal effect.
# Sequence of Thyrotropin receptor (Homo sapiens) (P16473 whole entry, looked up): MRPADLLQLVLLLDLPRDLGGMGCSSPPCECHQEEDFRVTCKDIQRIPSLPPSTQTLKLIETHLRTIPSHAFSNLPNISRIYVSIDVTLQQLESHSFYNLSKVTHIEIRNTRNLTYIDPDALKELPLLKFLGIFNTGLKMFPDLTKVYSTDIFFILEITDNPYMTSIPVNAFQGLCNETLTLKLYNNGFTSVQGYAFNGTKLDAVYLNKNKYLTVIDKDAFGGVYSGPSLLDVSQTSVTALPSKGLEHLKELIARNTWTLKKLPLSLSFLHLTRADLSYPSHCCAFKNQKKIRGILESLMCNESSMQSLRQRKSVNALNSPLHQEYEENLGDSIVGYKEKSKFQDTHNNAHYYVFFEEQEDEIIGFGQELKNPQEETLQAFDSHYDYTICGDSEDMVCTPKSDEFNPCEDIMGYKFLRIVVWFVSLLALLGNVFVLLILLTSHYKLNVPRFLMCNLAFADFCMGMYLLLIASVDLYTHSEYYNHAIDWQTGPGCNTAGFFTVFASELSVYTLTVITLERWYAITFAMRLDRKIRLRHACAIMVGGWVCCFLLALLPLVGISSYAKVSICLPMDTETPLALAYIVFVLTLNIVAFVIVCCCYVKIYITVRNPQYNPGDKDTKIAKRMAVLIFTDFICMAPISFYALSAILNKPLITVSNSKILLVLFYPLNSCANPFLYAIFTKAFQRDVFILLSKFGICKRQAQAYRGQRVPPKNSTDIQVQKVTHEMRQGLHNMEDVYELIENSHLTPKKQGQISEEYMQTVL
Compound,Potency,"activity change, negative = inhibition [%]"
CCCc1ccc(-c2c(C)sc(NC(=O)c3ccnn3C)c2C#N)cc1,23.9 µM (active),–
c1ccc2c(CSc3ncnc4nc[nH]c34)cccc2c1,30.1 µM (active),–
Cc1cc(-n2c(C)cc(C(=O)CSc3[nH]c(=O)cc(C(F)(F)F)c3C#N)c2C)no1,9.53 µM (active),–
COc1ccc(OC)c(C2=NOC(C(=O)NCC3CCCO3)C2)c1 (stereo unspecified),–,-3.8
O=C(CNC(=O)c1ccco1)OCC(=O)c1ccccc1,–,-4.52
Cn1c(CNC(=O)c2ccc(Cl)cc2)nnc1SCC(=O)NC1CCCC1,–,-4.87
COc1cc2c(cc1OC)CN(C(=S)NC(=O)c1ccccc1)CC2,–,1.18
CC(=O)Oc1c(C)cc(Cl)cc1C(=O)Nc1ccc([N+](=O)[O-])cc1Cl,0.478 µM (active),–
CC(C)Oc1ccc(C(=O)NCCNC(=O)c2ccco2)cc1,–,-4.87
O=[N+]([O-])c1cccc(S(=O)(=O)Nc2nc3ccccc3nc2Nc2cccc(S(=O)(=O)N3CCCCC3)c2)c1,12 µM (active),–
CC(C)Cc1nc2oc3c(Cl)ncnc3c2c2c1CCC2,23.9 µM (active),–
CC(=O)Nc1nc(C)c(Oc2ccc(C)cc2)c(=O)[nH]1,–,-4.18
COc1ccc(C(=O)NC2CCCc3c2cnn3-c2cccc(C)c2C)c(OC)n1 (stereo unspecified),21.3 µM (active),–
Cc1c(C(=O)Nc2ccc3c(c2)OCCO3)sc2nc(-c3ccccc3)cn12,30.1 µM (active),–
O=C1/C(=C\c2cc([N+](=O)[O-])ccc2O)SC(=S)N1Cc1ccc(Cl)cc1,2.69 µM (active),–
CC1(C)CC(=O)c2c(nc3ccccc3c2N)C1,–,-10.3
COCC(=O)N1CCC(n2nccc2NC(=O)c2ccccc2OC)CC1,–,-3.8
CCCCn1c(-c2csc3c2CCCC3)n[nH]c1=S,30.1 µM (active),–
CC(Sc1nnc2c(n1)[nH]c1ccccc12)C(=O)N(C)C1CCCCC1 (stereo unspecified),26.9 µM (active),–
CN(C)c1ccc(NC(=O)Oc2ccccc2)cc1,–,-7.4
CCOC(=O)c1c(NC(=O)CN2C(=O)NC(C)(c3ccc(OC(F)F)cc3)C2=O)sc(C)c1C (stereo unspecified),–,-10.1
Cc1ccc(N2C(=O)C3C4C=CC(CC4)C3C2=O)cc1Cl (stereo unspecified),–,-4.24
O=C(c1ccco1)N1N=C(C2CCCCC2)CC1(O)C(F)(F)F (stereo unspecified),–,-1.58
NC(=O)c1ccc(CN2CCc3ccccc3C2)cc1,–,0.0288
CC(C)(C)C(=O)NC(=S)NNC(=O)c1ccc(-c2ccccc2)cc1,–,-18.8
COc1ccc(N2CCN(c3ncnc4sc(C(=O)NCC5CCCO5)c(C)c34)CC2)cc1 (stereo unspecified),–,-1.12
